IL1B secr inh – qHTS for Inhibitors of Inflammasome Signaling: IL-1-beta AlphaLISA Primary Screen | THP-1 LPS/ATP IL-1B secretion, AlphaLISA, 16 h; hits give low values | activity change, % at 57.5 µM | 360,000 tested, 4.7% active; in the data active = activity change below about -50%; inconclusive = mostly about -30% to -49%
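THP-1 cells pretreated 1 hr with compounds (up to 57.5 uM final), then stimulated with LPS (250 ng/mL final) plus ATP (1.25 mM final); secreted IL-1B measured by AlphaLISA after 16 hr, decreased signal indicating inhibition.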
TDP1 cell CPT – qHTS for Inhibitors of human tyrosyl-DNA phosphodiesterase 1 (TDP1): qHTS in cells in presence of CPT. chicken DT40 Tdp1-/-;hTDP1 cells + 20 nM CPT, ATP luminescence, 48 h. Potency, µM (highest dose often 46.2 µM), without a hit: at the top dose activity change, negative = growth inhibition, most hits filed as inhibitors. 420,000 tested, 12% active. AID 686979, 2013; note: potency is the fitted concentration of half-maximal effect; nearly all actives have a fitted effect of over 55% in size
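Cell growth measured by CellTiter-Glo luminescence after a minimum 48 h, 37 C compound exposure with 20 nM CPT in Tdp1-knockout DT40 cells stably expressing hTDP1, seeded 400/well; qHTS titration format.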
TDP1 cell noCPT – qHTS for Inhibitors of human tyrosyl-DNA phosphodiesterase 1 (TDP1): qHTS in cells in absence of CPT. DT40 Tdp1-/- hTDP1 cells, no CPT, ATP luminescence, 48 h. Potency, µM (doses to about 46.2 µM), without a hit: at the highest dose activity change, negative = growth inhibition, hits mostly inhibitors. 420,000 tested, 15% active; note: potency is the fitted concentration of half-maximal effect; nearly all actives have a fitted effect of over 55% in size
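Cells were dispensed at 400 per well, compounds added by pin tool, plates incubated ≥48 hr at 37 °C, then CellTiter-Glo added for 30 min at room temperature before luminescence reading. Line: DT40 Tdp1-/- complemented with hTDP1; camptothecin omitted.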
HT1080 IDH1KD tx – qHTS for induction of synthetic lethality in tumor cells producing 2HG: qHTS for the HT-1080-IDH1KD cell line | HT-1080 IDH1 knockdown viability, ATP luminescence, 48 h | 360,000 tested, 2% active | AID 686971, 2013 | Potency, µM (series often up to 46.1 µM), for inactives: top-dose activity, negative = toxicity, usual class: cytotoxic;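 note: potency is the fitted concentration of half-maximal effect; 0% = DMSO wells and -100% = cell-free medium wells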
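Knockdown cells (IDH1KD HT-1080) received compounds 2 h after plating at 750 cells/well and were kept 48 h at 37 °C in 5% FBS RPMI. A CellTiter-Glo luminescence read gave % activity for curve fitting.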
HT1080NT lethal – qHTS for induction of synthetic lethality in tumor cells producing 2HG: qHTS for the HT-1080-NT fibrosarcoma cell line | HT-1080-NT fibrosarcoma viability, CellTiter-Glo ATP luminescence, 48 h | Potency, µM (series often up to 46.1 µM), for the others: at the highest dose activity, negative = less viability, most hits filed as cytotoxic | 360,000 tested, 1.6% active | AID 686970, 2013;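 note: NT is the 2HG producing partner of a matched IDH1 knockdown line; potency is the fitted concentration of half-maximal effect; 0% = DMSO-treated cells and -100% = media-only wells without cells; nearly all actives have a fitted effect of over 55% in size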
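Compounds were tested in concentration-response format on HT-1080-NT cells for 48 hours at 37 degrees C. Cell viability came from CellTiter-Glo luminescence; curves were classified by r2, response magnitude and activity.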
* marks the source's active call; other numbers are inactive results; ? = inconclusive; / = no result given; [ ] = dose if it differs, or a comment. Shown are actives, neighbours in structure and some others; about 19% of the full set was active somewhere. Unless noted, calls come from the whole dose curve; as a rule, active = well fitted curve in the direction sought with a large enough effect; inconclusive = small, poorly fitted or top-dose-only effect, or another doubt; inactive = no such curve, though single readings can be large; an effect the other way counts as inactive or inconclusive. Unless noted, % is set by controls: 0 for no effect and ±100 for the full control effect.

SMILES	IL1B secr inh	TDP1 cell CPT	TDP1 cell noCPT	HT1080 IDH1KD tx	HT1080NT lethal
CCNC(=O)C1(C)CCCN(C(=O)c2ccc(OC)c(F)c2)C1 (configuration not stated)	10.3	9.2%	-4.4%	1.0%	13.1%
CN(C)S(=O)(=O)c1cc(NC(=O)CSc2ncc(C(F)(F)F)cc2Cl)ccc1Cl	-81.6*	14.6µM*	16.4µM*	?	?
O=C(Cn1cc(C(F)(F)F)ccc1=O)N/N=C/c1ccc(Cl)cc1	8.3	-12.4%	-24.7%	-15.5%	-3.8%
CN(C)c1ccc(O)c2c1CC1CC3C(N(C)C)C(=O)C(C(N)=O)=C(O)[C@@]3(O)C(=O)C1=C2O (some centres not stated)	-4.1	2.06µM*	1.84µM*	/	/
COC(=O)[C@H](CC(C)C)NS(=O)(=O)N[C@@H](CC(C)C)C(=O)OC	4.2	?	-9.6%	4.8%	11.7%
CC1Cc2nc(SCC(=O)N3CCc4ccccc43)n(C)c(=O)c2S1 (configuration not stated)	18.0	?	23.1µM*	-0.3%	-0.6%
CN(C)S(=O)(=O)c1ccc(N2CCCC2)c(C(=O)OCC(=O)N2CCN(c3ccccc3)CC2)c1	-8.2	?	?	-3.3%	1.3%
COc1cccc(NC(=O)CCCn2nc(C)c3c(C)n(-c4ccccc4)nc3c2=O)c1	-10.2	-25.8%	17.1%	2.8%	-0.9%
Cc1ccc(NC(=O)Cn2c(-c3ccc(F)cc3)cnc2SCC(=O)Nc2c(C)cccc2C)cc1	1.7	10.3µM*	11.6µM*	?	-28.9%
O=C(NC1CCCCC1)C(c1ccc(F)cc1)N(Cc1ccco1)C(=O)Cn1nnc2ccccc21 (configuration not stated)	9.3	-23.0%	-15.6%	-27.7%	-16.6%
CCOc1ccc(CN2CCCC(CO)(Cc3ccc(F)cc3)C2)cc1 (configuration not stated)	?	-25.7%	?	?	?
Cc1cc(C)cc(-n2ccn(CC(=O)Nc3cc(C)ccc3C)c(=O)c2=O)c1	/	-10.3%	-2.8%	/	/
N#C/C(=C\c1cccc([N+](=O)[O-])c1)C(=O)NCc1ccc(Cl)cc1	-107.6*	5.8µM*	11.6µM*	?	?
CC1CCN(CC(O)COCCC23CC4CC(CC(C4)C2)C3)CC1 (configuration not stated)	?	20.6µM*	20.6µM*	?	?
Cc1cc(C)c2c(=O)n(CC(=O)Nc3cccc(F)c3)sc2n1	-0.1	2.31µM*	2.31µM*	?	?
Cc1ccc(-c2cc(C(F)(F)F)n3nc(C(=O)Nc4sc5c(c4C#N)CCC(C)C5)cc3n2)cc1 (configuration not stated)	/	-13.6%	-15.9%	/	/
Cc1c(CC(=O)NCCc2ccc(Cl)cc2)c(=O)oc2c(C)c3occ(C(C)(C)C)c3cc12	/	?	20.6µM*	/	/
CCC(Sc1nc2cc3c(cc2c(=O)n1CCCCCC(=O)NCc1ccc2c(c1)OCO2)OCO3)C(=O)NCCCOC (configuration not stated)	/	-5.3%	-22.9%	/	/
COc1cccc(CN(C)CC(=O)Nc2ccccc2N2CCOCC2)c1OC	11.2	?	?	-1.7%	3.3%
CC(CC(=O)NC1CCCC1)c1ccccc1 (configuration not stated)	17.8	3.0%	-2.3%	14.8%	16.6%
CCc1ccc(CNC(=O)C(CC)n2nc(C)c3c(C)n(-c4ccccc4)nc3c2=O)cc1 (configuration not stated)	/	23.1µM*	16.4µM*	/	/
COc1ccc(S(=O)(=O)N(C)C[C@H]2OCc3cn(nn3)CCCC(=O)N([C@H](C)CO)C[C@@H]2C)cc1	7.2	5.8%	-6.0%	1.4%	4.4%
COC(=O)c1cc(S(=O)(=O)Nc2cccc(OC)c2)cn1C	0.7	?	23.1µM*	-5.8%	16.8%
COc1ccc(-c2noc(CCC(=O)NC3CCCC3)n2)cc1	16.3	-25.6%	?	1.1%	0.1%
COCCSc1ccccc1C(=O)Nc1ccc([N+](=O)[O-])cc1OC	-2.2	?	23.1µM*	-2.1%	0.0%
SMILES	IL1B secr inh	TDP1 cell CPT	TDP1 cell noCPT	HT1080 IDH1KD tx	HT1080NT lethal
CCOC(=O)N1CCN(S(=O)(=O)Cc2ccccc2)CC1	-2.8	1.7%	5.4%	4.9%	9.4%
C=CCN(c1ccccc1OC)S(=O)(=O)c1cccc(C(=O)OCC(=O)c2c[nH]c3ccccc23)c1	-1.6	?	23.1µM*	-12.8%	1.0%
CC(C)[C@H](NC(=O)C1CCCC1)c1nc2ccccc2[nH]1	-19.7	-3.2%	?	-8.5%	-6.2%
CCOc1ccc(Nc2ncnc3c2c(-c2ccccc2)cn3-c2cccc(C)c2)cc1	/	-9.6%	-11.3%	/	/
N#Cc1ccccc1N1CCN(C(=O)c2ccc(NC(=O)c3ccc(Br)o3)cc2)CC1	-10.0	?	?	3.8%	0.8%
O=C(Nc1ccc(Cl)cc1)c1nc[nH]c1C(=O)Nc1ccccc1F	-15.5	?	14.6µM*	24.4%	2.4%
COc1ccc(C2=CC(=O)C[C@H](c3ccc(F)cc3)C2)cc1F	0.0	20.6µM*	?	-5.3%	-7.6%
Cc1ccc(NC(=O)CN(C)C(=O)c2cc(-c3cccs3)nn2-c2ccccc2)cc1	-51.6*	?	?	-8.2%	-4.2%
Cc1ccc(C(O)c2ncc(-c3ccc4ccccc4c3)[nH]2)cc1F (configuration not stated)	0.3	29.1µM*	18.4µM*	-14.6%	-18.6%
Cc1cc2cc3c(cc2nc1SCC(=O)Nc1ccccc1)CCC3	34.3	14.6µM*	12.6µM*	25.7%	3.8%
CCCCNC(=O)CSc1nc(CCC)nc2ccccc12	-13.8	23.1µM*	23.1µM*	-9.0%	-8.4%
COc1cccc(-c2noc(CCCC(=O)NC3CCCC3)n2)c1	0.0	?	-27.7%	-14.3%	-1.8%
CCOC(=O)C1=C(C)N(CCCC(=O)O)C(=O)NC1c1cccc(OC)c1 (configuration not stated)	5.8	-3.0%	3.4%	10.8%	10.6%
CCn1c2ccccc2c2cc(NC(=O)CSc3nnc(-c4cccc(C)c4)o3)ccc21	0.0	?	?	-2.2%	-2.6%

From PubChem BioAssay
